Assay [1] has as its system Plasmodium falciparum Sir2 (PF13_0152, Sir2A). The assay is described as follows: Plasmodium falciparum Sir2A binding compounds – biochemical, small-molecule microarray, 635 nm fluorescence, primary screen (AID 1098).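 Also: score merges spot fluorescence intensity with its signal-to-noise ratio.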 The settings on record: fluorescence 635 nm, higher = more signal.
Assay [2] in a line: probe aDKK1 binding to arrayed compounds – biochemical, biotinylated probe, 635/667 nm fluorescence, primary screen (AID 1099).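 Also: score merges 667nm spot fluorescence with signal to noise across triplicate slides.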 The settings on record: small-molecule microarray, higher = more signal.
A short description of assay [3]: probe aCHRDL2 binding to arrayed compounds – biochemical, biotinylated probe, 635/667 nm fluorescence, primary screen (AID 1100). The settings on record: small-molecule microarray, higher = more signal.
The nature of assay [4]: change in splice reporter luminescence, either direction, cell-based, HEK293, spliceosome inhibition project, primary screen (AID 1101).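 Also: HEK293 cells carrying a splicing-competent luciferase reporter gene; test concentration not given here.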 The settings on record: HEK293 splicing luciferase reporter, 24 h, higher = more signal, called active from +8 up or from −8 down.
Assay [5] concerns the target Fibroblast growth factor 10 (Homo sapiens) (UniProt O15520). Description: compounds binding fibroblast growth factor 10 – biochemical, small-molecule microarray, 635 nm fluorescence, primary screen (AID 1102). The settings on record: FGF10 binding, fluorescence 635 nm, higher = more signal.
Assay [6] concerns glycogen synthase kinase-3 (GSK3A per assay name; protocol says GSK3B). Description: compounds binding glycogen synthase kinase-3 – biochemical, small-molecule microarray, 635 nm fluorescence, GSK3A, primary screen (AID 1103). Also: the record names both GSK3A and GSK3B. The settings on record: fluorescence 635 nm, higher = more signal.
Assay [7] addresses Epidermal growth factor receptor (Homo sapiens) (UniProt P00533). The assay is described as follows: compounds binding epidermal growth factor receptor – biochemical, small-molecule microarray, 635 nm fluorescence, primary screen (AID 1104).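 Also: score merges 667 nm emission intensity with spot signal to noise over triplicate slides.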 The settings on record: EGFR binding, higher = more signal.
Assay [8] concerns the target Follistatin-related protein 3 (Homo sapiens) (UniProt O95633). The assay is described as follows: compounds binding follistatin-related protein 3 – biochemical, small-molecule microarray, 635 nm fluorescence, primary screen (AID 1105).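 Also: score merges emission near 667 nm and signal to noise per printed spot across three slides.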 The settings on record: FSTL3 binding, higher = more signal.
In assay [9] the target is Dickkopf-related protein 1 (Homo sapiens) (UniProt O94907). The assay is described as follows: small molecules binding DKK1 protein – biochemical, small-molecule microarray, 635 nm fluorescence scan, primary screen (AID 1106).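 Also: score merges emission near 667 nm with signal to noise over three replicate slides.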 The settings on record: higher = more signal.
Chain of Dickkopf-related protein 1 (Homo sapiens) (O94907 whole entry, looked up): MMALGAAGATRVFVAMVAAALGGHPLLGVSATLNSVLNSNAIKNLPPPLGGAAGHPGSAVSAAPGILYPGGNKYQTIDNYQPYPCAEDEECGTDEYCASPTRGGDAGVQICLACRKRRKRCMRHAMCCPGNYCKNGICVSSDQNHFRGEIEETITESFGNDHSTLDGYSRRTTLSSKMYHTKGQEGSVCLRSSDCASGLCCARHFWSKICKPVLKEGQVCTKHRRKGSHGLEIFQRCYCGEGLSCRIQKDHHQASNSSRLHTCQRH
For assay [10], the system named is Inhibin beta A chain (activin A). Description: small molecules binding activin A – biochemical, small-molecule microarray, 635 nm fluorescence scan, primary screen (AID 1107).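 Also: mouse activin A protein probed at 4.33 µg/mL on printed slides; score merges bound-protein fluorescence near 667 nm with spot signal-to-noise.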 The settings on record: INHBA, higher = more signal.
The test system of assay [11] is Human papillomavirus type 1a protein E7 (residues 44-93). The assay is described as follows: small molecules binding HPV E7 44-93 – biochemical, small-molecule microarray, residues 44-93, 635 nm fluorescence, primary screen (AID 1108).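 Also: E7 fragment applied at 1 µg/mL in TBST for 1 h at 4 C; score combines spot fluorescence with its signal to noise ratio.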 The settings on record: fluorescence 635 nm, higher = more signal.
Assay [12] can be described thus: hepatitis C replication reporter changes, two-sided – Huh7 cells, luciferase reporter, HCV replication inhibitor project, primary screen (AID 1109).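 Also: huh7 hepatoma cells harbouring a luciferase neomycin HCV replicon reporter; luciferase luminescence as measure of HCV replicon replication; test concentration not given here.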 The settings on record: Huh7 HCV replicon luciferase reporter, 48 h; higher = more signal. Background: A reporter such as luciferase makes a cellular process visible.
In assay [13] the target is Left-right determination factor 2 (Homo sapiens) (UniProt O00292). Description: small molecules binding LEFTY2 protein – biochemical, small-molecule microarray, 635 nm fluorescence scan, primary screen (AID 1110). The settings on record: higher = more signal.
Chain of Left-right determination factor 2 (Homo sapiens) (O00292 whole entry, looked up): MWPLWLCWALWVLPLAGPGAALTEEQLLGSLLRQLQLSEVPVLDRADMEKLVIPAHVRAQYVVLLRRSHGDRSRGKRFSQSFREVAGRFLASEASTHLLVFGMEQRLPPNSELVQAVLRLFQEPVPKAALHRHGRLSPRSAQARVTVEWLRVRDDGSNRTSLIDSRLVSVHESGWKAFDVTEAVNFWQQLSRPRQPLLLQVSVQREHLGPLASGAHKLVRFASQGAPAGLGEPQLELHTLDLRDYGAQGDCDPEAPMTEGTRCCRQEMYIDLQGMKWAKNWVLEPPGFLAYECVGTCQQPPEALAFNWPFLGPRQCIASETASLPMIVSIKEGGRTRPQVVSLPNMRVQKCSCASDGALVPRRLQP
Assay [14] has as its target Calmodulin-1 (Homo sapiens) (UniProt P0DP23). The assay is described as follows: small molecules binding calmodulin-1 with EGTA – biochemical, small-molecule microarray, Cy5-labelled CALM1, profiling panel (AID 1111).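 Also: labelled calmodulin applied in Tris saline Tween buffer holding calcium plus EGTA and DTT.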 The settings on record: Cy5-CALM1 binding fluorescence, higher = more signal.
Assay [15] has the same target. Description: small molecules binding Ca-loaded calmodulin-1 – biochemical, small-molecule microarray, Cy5-labelled CALM1, plus calcium, artefact control for SMM control-protein annotation, profiling panel (AID 1112).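 Also: score merges spot fluorescence with signal to noise from triplicate slides.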 The settings on record: Cy5-CALM1 binding fluorescence, higher = more signal.
The nature of assay [16]: probe aWnt5a binding to arrayed compounds – biochemical, biotinylated probe, 635/667 nm fluorescence, primary screen (AID 1113).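 Also: score merges 667 nm fluorescence intensity with signal-to-noise per printed feature.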 The settings on record: small-molecule microarray, higher = more signal.
Assay [17] in a line: probe aShh binding to arrayed compounds – biochemical, biotinylated probe, 635/667 nm fluorescence, primary screen (AID 1114).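 Also: probe is biotin-labelled aShh protein from a stem cell growth factor screen; measures binding of labelled protein to compounds printed on the slide; score merges feature fluorescence at 667 nm with signal-to-noise.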 The settings on record: small-molecule microarray, higher = more signal.
Assay [18] in a line: probe aNog binding to arrayed compounds – biochemical, biotinylated probe, 635/667 nm fluorescence, primary screen (AID 1115).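 Also: probe is biotinylated aNog protein used at 0.15 µg/mL for 1 h at 4 C; z-score combines 667 nm fluorescence of each spot with its signal to noise.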 The settings on record: small-molecule microarray, higher = more signal.
Assay [19] concerns the target Torsin-1A-interacting protein 1 (Homo sapiens) (UniProt Q5JTV8). The assay is described as follows: compound microarray binding of lysate hLAP1 – cell lysate, small-molecule microarray, COS7 lysate, 635/667 nm fluorescence, primary screen (AID 1116). The settings on record: 635 nm fluorescence, higher = more signal.
Assay [20] addresses Alpha-bungarotoxin (Bungarus multicinctus) (UniProt P60615). Description: compounds binding labelled alpha-BTX control protein – biochemical, small-molecule microarray, Alexa647 label, 635/667 nm fluorescence, artefact control for SMM control protein annotation, profiling panel (AID 1117). The settings on record: alpha-BTX-A647 binding fluorescence, higher = more signal.

The structures appear in SMILES notation. Activity calls are given as the source filed them.

Chain of Torsin-1A-interacting protein 1 (Homo sapiens) (Q5JTV8 whole entry, looked up): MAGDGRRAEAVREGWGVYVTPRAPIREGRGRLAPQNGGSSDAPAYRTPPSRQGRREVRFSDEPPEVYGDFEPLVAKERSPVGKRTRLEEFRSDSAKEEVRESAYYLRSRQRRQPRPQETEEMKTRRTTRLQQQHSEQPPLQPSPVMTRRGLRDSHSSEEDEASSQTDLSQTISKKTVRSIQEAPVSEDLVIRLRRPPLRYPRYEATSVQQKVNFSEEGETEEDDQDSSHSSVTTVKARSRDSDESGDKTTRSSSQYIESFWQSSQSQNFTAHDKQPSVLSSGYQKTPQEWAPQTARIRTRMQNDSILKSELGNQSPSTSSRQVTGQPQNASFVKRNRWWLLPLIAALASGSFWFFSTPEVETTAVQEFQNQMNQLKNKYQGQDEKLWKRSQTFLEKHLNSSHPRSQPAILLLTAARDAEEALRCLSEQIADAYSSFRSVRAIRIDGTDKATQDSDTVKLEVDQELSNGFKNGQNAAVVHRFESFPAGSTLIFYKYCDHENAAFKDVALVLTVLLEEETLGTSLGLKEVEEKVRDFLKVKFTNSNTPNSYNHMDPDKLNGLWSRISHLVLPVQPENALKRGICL
Chain of Follistatin-related protein 3 (Homo sapiens) (O95633 whole entry, looked up): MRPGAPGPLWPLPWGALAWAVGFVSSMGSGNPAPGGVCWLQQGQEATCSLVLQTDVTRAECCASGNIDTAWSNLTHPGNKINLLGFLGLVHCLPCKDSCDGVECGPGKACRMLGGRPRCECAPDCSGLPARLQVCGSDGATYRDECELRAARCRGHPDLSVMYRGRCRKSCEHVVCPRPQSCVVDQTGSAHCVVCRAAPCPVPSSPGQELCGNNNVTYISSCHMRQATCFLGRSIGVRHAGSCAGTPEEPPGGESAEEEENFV
Chain of Alpha-bungarotoxin (Bungarus multicinctus) (P60615 whole entry, looked up): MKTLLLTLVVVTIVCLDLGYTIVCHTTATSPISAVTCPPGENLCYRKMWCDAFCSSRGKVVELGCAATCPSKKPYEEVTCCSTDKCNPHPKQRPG
Chain of Fibroblast growth factor 10 (Homo sapiens) (O15520 whole entry, looked up): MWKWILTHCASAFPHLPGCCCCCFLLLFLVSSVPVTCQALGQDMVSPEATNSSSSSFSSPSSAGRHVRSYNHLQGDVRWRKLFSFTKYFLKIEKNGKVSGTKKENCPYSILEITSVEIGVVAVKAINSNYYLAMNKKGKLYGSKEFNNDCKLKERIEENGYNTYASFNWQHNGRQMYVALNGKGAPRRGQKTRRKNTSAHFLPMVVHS
Chain of Epidermal growth factor receptor (Homo sapiens) (P00533 whole entry, looked up): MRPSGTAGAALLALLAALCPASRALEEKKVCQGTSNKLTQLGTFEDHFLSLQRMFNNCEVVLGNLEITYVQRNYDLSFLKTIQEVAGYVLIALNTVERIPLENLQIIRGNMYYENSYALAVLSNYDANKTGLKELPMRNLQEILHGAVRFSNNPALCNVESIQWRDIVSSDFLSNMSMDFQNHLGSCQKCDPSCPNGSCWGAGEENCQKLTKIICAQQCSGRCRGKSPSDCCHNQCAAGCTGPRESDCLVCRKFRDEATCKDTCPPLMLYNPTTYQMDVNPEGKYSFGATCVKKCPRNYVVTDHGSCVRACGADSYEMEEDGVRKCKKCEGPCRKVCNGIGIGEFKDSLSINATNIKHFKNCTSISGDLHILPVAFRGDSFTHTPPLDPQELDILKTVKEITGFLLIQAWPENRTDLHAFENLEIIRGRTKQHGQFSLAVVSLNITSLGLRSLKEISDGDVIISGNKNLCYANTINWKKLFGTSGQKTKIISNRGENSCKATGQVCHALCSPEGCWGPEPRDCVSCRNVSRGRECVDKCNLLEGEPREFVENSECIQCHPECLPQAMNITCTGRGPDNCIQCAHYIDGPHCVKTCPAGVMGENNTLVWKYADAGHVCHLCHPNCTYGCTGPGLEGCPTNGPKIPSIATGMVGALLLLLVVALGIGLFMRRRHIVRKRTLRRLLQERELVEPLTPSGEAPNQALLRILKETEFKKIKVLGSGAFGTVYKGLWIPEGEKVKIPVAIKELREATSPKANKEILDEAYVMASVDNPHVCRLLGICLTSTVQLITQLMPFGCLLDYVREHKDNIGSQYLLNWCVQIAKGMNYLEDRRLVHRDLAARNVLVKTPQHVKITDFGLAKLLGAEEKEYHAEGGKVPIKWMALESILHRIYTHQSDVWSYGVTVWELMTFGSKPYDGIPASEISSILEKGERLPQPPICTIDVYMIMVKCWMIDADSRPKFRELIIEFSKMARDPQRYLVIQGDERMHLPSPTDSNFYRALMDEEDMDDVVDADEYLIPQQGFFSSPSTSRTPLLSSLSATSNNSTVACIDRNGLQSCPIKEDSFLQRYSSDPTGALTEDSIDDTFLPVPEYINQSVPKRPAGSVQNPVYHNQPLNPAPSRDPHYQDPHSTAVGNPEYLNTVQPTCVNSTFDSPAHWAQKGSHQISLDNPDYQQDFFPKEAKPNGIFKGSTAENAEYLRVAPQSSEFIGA

On to `C=CCOC(=O)[C@@H]1[C@H]2C(=O)O[C@H](c3ccccc3)[C@H](c3ccccc3)N2[C@H](c2ccc(OCCOC(=O)[C@H]3C[C@H]4C(=O)N5CCC[C@H]5C(=O)N4[C@H]3c3ccc(O)cc3)cc2)[C@@]12C(=O)Nc1ccc(I)cc12`, for which the composite z-score in assay [1] came to 1.62; in assay [2] it was 0.158; in [3], 0.0375; in [5], 1.17; in assay [6], 1.34; in [7], 0.785. Also, the composite z-score in [8] came out at 1.14; in assay [9], 0.986; in assay [10], 0.379; in [11] it was 0.453; in assay [13] it was 0.928; in assay [14], 1.02. In addition, the composite z-score in [15] is -0.181; in assay [16], -0.203; in assay [17], 0.285; in assay [18] it was -0.326; in assay [19], 0.65; in assay [20], 1.61. For the same compound, the z-score in [4] was -1.27 (inactive); in assay [12], -1.5.

In the case of `CC(C)N1C(=O)c2ccccc2[C@](C)(C(=O)NCCN2CCOCC2)[C@@H]1c1ccc(CO)cc1`, the composite z-score in [1] was 0.24; in assay [2], -0.0879; in assay [3] it was 0.987; in assay [5], -0.499; in assay [6], -0.608; in assay [7], -1.13. The composite z-score in assay [8] is -0.115; in assay [9], -0.75; in assay [10], 0.503; in assay [11] it was 0.416; in assay [13] it was -1.03; in assay [14] it was -0.454. The composite z-score was 0.23 in [15]; -0.139 in [16]; -0.206 in [17]; -0.213 in [18]; 0.143 in assay [19]; 0.0722 in assay [20]. Also, the results for the z-score in assay [4] and in [12] were 0.0672 (inactive) and -0.366, respectively.

Regarding `COC(=O)[C@H](Cc1ccccc1)N1CC2=C[C@@H](C3CC3)n3c(=O)n(C)c(=O)n3[C@H]2[C@@H]1[C@@H](O)Cc1ccccc1`, the composite z-score is 0.711 in assay [1]; -0.412 in assay [2]; -0.5 in assay [3]; 0.617 in assay [5]; 0.658 in assay [6]; 0.217 in assay [7]. Also, the composite z-score is 0.868 in assay [8]; 0.312 in [9]; 0.289 in assay [10]; 1.35 in assay [11]; 0.41 in assay [13]; -0.319 in assay [14]. In addition, the composite z-score was 0.0057 in assay [15]; -0.0718 in assay [16]; -0.0035 in assay [17]; 0.0121 in assay [18]; 0.685 in [19]; -0.0518 in assay [20]. The z-score was -0.515 (inactive) in assay [4] and -1.08 in [12].

For `Cc1ccccc1C(O)C1C=CC2C(=O)N(c3ccccc3)C(=O)C2N1Nc1ccc(C(C)C)cc1` (stereo not given), the composite z-score was found to be 0.623 in assay [1]; 0.456 in [2]; 0.857 in [3]; 0.971 in assay [5]; 1 in assay [6]; 0.304 in assay [7]. Further, the composite z-score in [8] is 1.23; in [9] it was -0.372; in assay [10] it was 0.625; in [11] it was 0.944; in assay [13], 0.262; in assay [14], 1.22. For the same compound, the composite z-score is 0.618 in assay [15]; -0.0721 in assay [16]; 0.14 in assay [17]; 0.209 in assay [18]; 0.0331 in assay [19]; 1.16 in assay [20]. Also, the z-score in [4] is 0.26 (inactive); in [12] it was 1.11.

For `COCCOC(=O)N1C(=O)[C@@]2(c3cc(C#CC4(O)CCCCCC4)ccc31)[C@H](c1ccccc1OCCO)N1[C@H](c3ccccc3)[C@H](c3ccccc3)OC(=O)[C@H]1[C@@H]2C(=O)N1CCN(c2ncccn2)CC1`, the composite z-score in assay [1] is 0.892; in assay [2], 0.0468; in assay [3] it was -0.0635; in assay [5], 1.12; in assay [6] it was 1.03; in assay [7], 0.484. The composite z-score in assay [8] is 1.18; in [9], 0.991; in assay [10], 0.244; in assay [11], 0.0525; in [13], 0.46; in [14] it was 0.156. Further, the composite z-score in [15] is -0.0855; in [16] it was -0.0944; in [17] it was 0.0328; in assay [18] it was 0.612; in assay [19] it was 1.35; in assay [20], 0.509. The values for the z-score in assay [4] and in [12] were 0.514 (inactive) and -2.18, respectively.

As for `CCCC#C[Si](O[C@H](CC)c1cn(Cc2cccc(Cl)c2)nn1)(C(C)C)C(C)C`, the composite z-score was 0.377 in assay [1]; -0.23 in assay [2]; -0.45 in [3]; 1.11 in assay [5]; 1.05 in [6]; 0.484 in assay [7]. In addition, the composite z-score in assay [8] is 0.566; in assay [9], 0.52; in [10] it was -0.121; in assay [11] it was 1.3; in assay [13], 0.431; in assay [14] it was 0.0375. For the same compound, the composite z-score in [15] is 0.169; in [16], -0.0944; in assay [17] it was -0.153; in assay [18], -0.307; in [19] it was 0.545; in assay [20] it was -0.2. Moreover, the z-score in assay [4] is -1.01 (inactive); in assay [12], -0.113.
